PolyA inhibitor = blocks polyadenylation in yeast reporter cells; 300,000 compounds, 0.02% hits; activity score, % at 12 µM; S. cerevisiae SKY197-pL101 polyadenylation reporter, beta-gal luminescence; efflux-impaired pdr1/pdr3 knockout yeast; score 100 = 6 SD above DMSO;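 active = lowest replicate activity score at least 50, where 100 means six control SD above control mean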;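 also: yeast exposed to compound for 9 h at 30 °C; higher score means more reporter readthrough which indicates perturbed polyadenylation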
V-ATPase pHluor = alters yeast V-ATPase proton transport | S. cerevisiae, pHLuorin cytosolic pH fluorescence | response, % at 10 µM | 350,000 compounds, 0.37% hits | AID 504577; in the data active = response mostly above about 7.3%, no sharp cut-off; inactive = mostly below about 5.4%; also: actives read high
PKA-R2B act = activators of human PKA-R2B complex. PKA-R2B holoenzyme dissociation, Cy5-IP20 fluorescence polarization; R2B truncated from residue 108, S112A mutant; 0% DMSO only, 100% 113 µM cGMP. activation, % at 11.4 µM. 340,000 compounds, 0.079% hits. P22694+P31323;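 active = activation above a cutoff set at the mean over all compounds plus 3 SD, cut at about 18% in these data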;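 also: higher means more holoenzyme dissociation and a rise in polarization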
Yeast superoxide = lowers age-related superoxide in aged yeast cells. S. cerevisiae aged cells, superoxide DHE fluorescence; stronger effect = lower value. superoxide response (% of plate mean), % at 10 µM. 330,000 compounds, 0.18% hits;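 active = superoxide response under a set limit, about three screen SD below normal, cut at about 65% in these data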;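 also: yeast aged for seven days with compound at 30 °C before DHE staining; 100% = average MFI of all compound-treated wells on the plate with controls excluded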
PKA-R1A activ = activates the PKA-R1A holoenzyme complex | PKA-R1A dissociation, Cy5-IP20 fluorescence polarization; scaled: DMSO 0%, 113 µM cGMP 100% | activation, % at 11.4 µM | 340,000 compounds, 0.083% hits;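 active = percent activation above the mean of all tested compounds plus 3 SD, cut at about 19% in these data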;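 also: higher means more PKAc released from R1A so a rise in polarization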
JMJD2C inh = blocks human GASC-1 demethylase activity. Q9H3R0. GST-JMJD2C(1-420) H3K9me3 demethylation, DELFIA europium. inhibition, % at 2.35 µM. 330,000 compounds, 0.069% hits;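 active = more than half of a compound's replicate wells show inhibition beyond 50%, single wells judged on their own value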;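 also: signal counts dimethyl H3K9 product captured on neutravidin plate; 0% = median of DMSO wells and 100% = 0.3 times that DMSO median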
Target sequence (Q9H3R0 1-420 limits assumed): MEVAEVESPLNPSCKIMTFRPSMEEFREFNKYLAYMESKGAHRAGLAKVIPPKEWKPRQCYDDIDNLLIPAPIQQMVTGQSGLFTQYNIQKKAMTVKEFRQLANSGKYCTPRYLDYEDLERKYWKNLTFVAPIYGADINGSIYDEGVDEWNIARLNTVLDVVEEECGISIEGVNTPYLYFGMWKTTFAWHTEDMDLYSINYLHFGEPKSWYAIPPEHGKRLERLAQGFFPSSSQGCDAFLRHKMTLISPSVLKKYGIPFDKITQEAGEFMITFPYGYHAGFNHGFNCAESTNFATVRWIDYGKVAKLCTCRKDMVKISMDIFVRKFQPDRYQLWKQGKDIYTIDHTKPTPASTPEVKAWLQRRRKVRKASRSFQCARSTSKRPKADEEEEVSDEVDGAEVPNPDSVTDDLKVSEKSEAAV
R1A FP artifact = FP assay interference, PKA-R1A counter-screen | shares compounds with PKA-R1A activ | Cy5-IP20 peptide alone, fluorescence polarization artifact counterscreen | activation, % at 11.4 µM | 280 compounds, 7% hits | AID 504799;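 active = mean activation over triplicate runs exceeds the adjusted cutoff derived for the parent primary screen, cut at about 19% in these data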;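 also: no PKA protein present so any polarization rise reflects compound interference; 0% = tracer peptide mix alone and 100% = mix with added PKA catalytic subunit; higher means stronger polarization artifact and likely false positive in parent screen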
PKA-R1A act conf = confirmation of PKA-R1A complex activators | shares compounds with PKA-R1A activ | Cy5-IP20 fluorescence polarization, PKA-R1A holoenzyme dissociation | activation, % at 11.4 µM | 280 compounds, 9% hits | AID 504800;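 active = mean activation over replicate wells exceeds the adjusted hit threshold taken from the earlier primary screen, cut at about 20% in these data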;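 also: 0% = holoenzyme mix with DMSO only and 100% = cGMP-activated control wells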
Numbers without * were called inactive; ? = inconclusive; . = not tested or not shown. In the library only some 0.78% were active in any assay of this set; here they are far more common.

SMILES | PolyA inhibitor | V-ATPase pHluor | PKA-R2B act | Yeast superoxide | PKA-R1A activ | JMJD2C inh | R1A FP artifact | PKA-R1A act conf
Cc1cccc(NS(=O)(=O)c2c(C(=O)N3CCCC3)c(C)n(C)c2C)c1 | -6 | 4 | -3 | 96 | 21* | 4 | 4 | 2
CCOC(=O)N1CCN(C(=O)c2nn(C)c3c2CSc2ccccc2-3)CC1 | 5 | -3 | -1 | 99 | -13 | 3 | . | .
C#CCOCCOCCOCCNc1nc(N2CCN(C(=O)[C@H]([C@@H](C)CC)n3cc([C@@H](N)CC(C)C)nn3)CC2)nc(N2CCN(C(=O)[C@H](CCCCN)n3cc([C@@H](N)CO)nn3)CC2)n1 | 25 | -2 | 0 | 104 | 20* | -12 | 5 | 1
Cc1cc(=O)cc(C)n1-c1ccc(O)cc1 | 3 | -2 | -5 | 89 | -8 | 0 | . | .
COc1ccc(/C=C2\SC(=O)N(CC(=O)Nc3ccc(O)cc3)C2=O)cc1OC | 25 | 2 | 17 | 93 | 23* | 3 | 18 | 23*
CSc1nc(C)cc(/C=C\c2ccccc2)c1C#N | -13 | -2 | 1 | 101 | 20* | 3 | 1 | 1
COc1ccc(C2=NOC(C(=O)NCc3cccnc3)C2)cc1 (stereo not given) | -10 | 0 | 2 | 104 | 1 | 1 | . | .
NC(=O)CSc1nc2ccccc2n1Cc1ccccc1 | 4 | 1 | -3 | 76 | 21* | 0 | 2 | -1
Cc1ccc(OCC(=O)NNC(=O)C2CSC3(C)CCC(=O)N23)cc1 (stereo not given) | -2 | -5 | 0 | 95 | -8 | 18 | . | .
O=C(N/N=C/c1ccc(F)cc1)c1cccc(NC(=O)c2ccccc2Cl)c1 | -15 | 6 | 4 | 98 | -4 | 4 | . | .
Cc1cc(NCCO)nc(-n2nc(C)cc2C)n1 | 3 | 0 | 8 | 102 | 22* | 4 | -3 | -1
CC(OC(=O)c1ccccc1O)C(=O)Nc1ccc(Cl)cn1 (stereo not given) | 8 | 1 | -7 | 104 | 19* | 2 | 0 | -2
CCC1=NN(C(=O)Cc2ccc(OC)cc2)C(O)(C(F)(F)F)C1 (stereo not given) | -7 | 0 | 8 | 103 | 19* | -4 | 3 | -1
Cc1nn2c(NCC(C)C)c3c(nc2c1-c1ccccc1)CCC3 | -14 | -2 | 6 | 80 | 20* | -6 | 2 | 0
COc1ccccc1N=Nc1c(C)n[nH]c1C | -16 | 3 | -5 | 104 | 19* | -5 | -1 | 1
O=C1C2C3C=CC(C3)C2C(=O)N1CCC(=O)N1CCc2ccccc21 (stereo not given) | 23 | -2 | -7 | 84 | 23* | -7 | 2 | 4
Cc1ccc(NS(=O)(=O)c2ccc(OCC(=O)Nc3cccc([N+](=O)[O-])c3)c(C)c2)cc1 | 0 | 1 | -2 | 99 | -4 | 3 | . | .
CCOc1ccc(-c2nnn(CCC(=O)O)n2)cc1OC | ? | -2 | -7 | 94 | 19* | -2 | 1 | -1
OC(CN1CCN(c2ccccn2)CC1)Cn1c2ccc(Cl)cc2c2cc(Cl)ccc21 (stereo not given) | -9 | 4 | -10 | 114 | 6 | 9 | . | .
CCc1nc2ccccc2n1CC(=O)OCC(=O)N(CC(C)C)c1c(N)n(Cc2ccccc2)c(=O)[nH]c1=O | 2 | 4 | 9 | 99 | 14 | 3 | . | .
O=C(OCC(=O)N1CCN(S(=O)(=O)c2ccccc2)CC1)C1CCC1 | . | -3 | 0 | 104 | 9 | 1 | . | .
CCOc1ccc(N=Cc2ccc([N+](=O)[O-])cc2)c(O)c1 | . | 4 | -9 | . | 21* | . | 1 | 5
COc1ccc(OC)c(C2C(C(=O)c3ccco3)=C(O)C(=O)N2CCN2CCOCC2)c1 (stereo not given) | 16 | 2 | 2 | 93 | 19* | 2 | 2 | 3
COc1cc(NC(=O)COc2ccc(Cl)cc2)ccc1-c1cc2ccccc2oc1=O | 14 | -1 | -7 | 111 | -11 | 3 | . | .
O=C(c1ccc(NS(=O)(=O)c2ccc3[nH]c(=O)[nH]c3c2)cc1)N1CCN(c2ccccc2)CC1 | . | 0 | -10 | 96 | 4 | -5 | . | .
COc1ccc(CCNC(=O)Cn2cnc3sc(C)c(-c4ccc(F)cc4)c3c2=O)cc1OC | -8 | 2 | -1 | 107 | 19* | 1 | 2 | 5
O=C(/C=C/c1ccco1)NCC1COc2ccccc2O1 (stereo not given) | 6 | 0 | 8 | 107 | 19* | -25 | -5 | -4
COc1ccccc1NC(=O)c1ccc(Br)o1 | 0 | -6 | -10 | 121 | -8 | 0 | . | .
CN(C(=O)CSC1=NCCS1)c1ccccc1 | 2 | 0 | 11 | 98 | -2 | -5 | . | .

Compound activity: PubChem BioAssay, several laboratories
